Screens deposited in PubChem BioAssay by National Center for Advancing Translational Sciences (NCATS).
IL-1B inflam inh – qHTS for Inhibitors of Inflammasome Signaling: IL-1-beta AlphaLISA Primary Screen; 4.7% of 360,000 active; AID 743279, 2014; THP-1 LPS/ATP IL-1B secretion, AlphaLISA, 16 h; stronger effect = lower value; activity change, % at 57.5 µM; in the data active = activity change below about -50%; inconclusive = mostly about -30% to -49%
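Secreted IL-1B measured by AlphaLISA bead assay after 16 h compound exposure of THP-1 cells; compounds (final up to 57.5 uM) added 1 h before LPS (250 ng/mL) and ATP (1.25 mM) stimulation; lower signal means less secretion.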
HT1080 IDH1KD tx – qHTS for induction of synthetic lethality in tumor cells producing 2HG: qHTS for the HT-1080-IDH1KD cell line. HT-1080 IDH1 knockdown viability, ATP luminescence, 48 h. Potency, µM (top dose mostly 46.1 µM), for the others: at the highest dose activity, negative = toxicity, usual class: cytotoxic. 2% of 360,000 active;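 also: potency is read from the fitted curve at half-maximal effect; 0% = DMSO wells and -100% = cell-free medium wells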
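CellTiter-Glo luminescence after 48 h compound exposure at 37 degrees C of IDH1-knockdown HT-1080 cells in 5% FBS RPMI. %Activity scaled between DMSO wells and cell-free media wells, with curves fitted and assigned curve classes.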
TDP1 cell noCPT – qHTS for Inhibitors of human tyrosyl-DNA phosphodiesterase 1 (TDP1): qHTS in cells in absence of CPT; DT40 Tdp1-/- hTDP1 cells, no CPT, ATP luminescence, 48 h; Potency, µM (highest dose often 46.2 µM), for inactives: top-dose activity change, negative = growth inhibition, hits mostly inhibitors; 15% of 420,000 active; also: potency is read from the fitted curve at half-maximal effect; nearly all actives have a fitted effect of over 55% in size
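Seeded 400 DT40-hTDP1 cells/well (vehicle DMSO, no 20 nM CPT); pinned compounds; ≥48 hr at 37 °C; CellTiter-Glo luminescence as viability measure.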
TDP1 cell CPT – qHTS for Inhibitors of human tyrosyl-DNA phosphodiesterase 1 (TDP1): qHTS in cells in presence of CPT; chicken DT40 Tdp1-/-;hTDP1 cells + 20 nM CPT, ATP luminescence, 48 h; 12% of 420,000 active; AID 686979, 2013; Potency, µM (series often up to 46.2 µM), inactives show top-dose activity change, negative = growth inhibition, usual class: inhibitors; also: potency is read from the fitted curve at half-maximal effect; nearly all actives have a fitted effect of over 55% in size
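Cell growth measured by CellTiter-Glo luminescence after a minimum 48 h, 37 C compound exposure with 20 nM CPT in Tdp1-knockout DT40 cells stably expressing hTDP1, seeded 400/well; qHTS titration format.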
HT1080NT lethal – qHTS for induction of synthetic lethality in tumor cells producing 2HG: qHTS for the HT-1080-NT fibrosarcoma cell line; 1.6% of 360,000 active; HT-1080-NT fibrosarcoma viability, CellTiter-Glo ATP luminescence, 48 h; AID 686970, 2013; Potency, µM (highest dose often 46.1 µM), without a hit: top-dose activity, negative = less viability, hits mostly cytotoxic;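 also: NT is the 2HG producing partner of a matched IDH1 knockdown line; potency is read from the fitted curve at half-maximal effect; 0% = DMSO-treated cells and -100% = media-only wells without cells; nearly all actives have a fitted effect of over 55% in size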
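HT-1080-NT fibrosarcoma cells (2HG-overproducing), 750 cells/well in RPMI with 5% FBS, dosed after 2 h and incubated 48 h at 37C. CellTiter-Glo luminescence normalized to DMSO and no-cell wells; concentration-response curves fitted and classed.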
An asterisk follows results filed as active; i = inactive; u = inconclusive; x = not tested or not shown; [ ] = another dose, or the depositor's remark. An excerpt weighted towards active compounds, which were near 19% of everything screened. Unless noted, calls follow the shape of the dose curve; as a rule, active = well fitted curve in the direction sought with a large enough effect; inconclusive = small, poorly fitted or top-dose-only effect, or another doubt; inactive = no such curve, though single readings can be large; an effect the other way counts as inactive or inconclusive. Unless noted, % is scaled to controls: 0 for no effect and ±100 for the full control effect.

SMILES	IL-1B inflam inh	HT1080 IDH1KD tx	TDP1 cell noCPT	TDP1 cell CPT	HT1080NT lethal
O=C(CN1C(=O)NC2(CCCc3ccccc32)C1=O)c1ccc(Br)cc1 (stereo not given)	-8	2%	13µM*	u	0%
CC(C)c1nc(N(C)S(C)(=O)=O)nc(-c2ccc(F)cc2)c1/C=C/C(O)CC(O)CC(=O)O (stereo not given)	x	x	-51%	-20%	x
COc1cccc(-c2cc(N3CCN(C(=O)c4ccoc4)CC3)n3nc(-c4cccc(Cl)c4)cc3n2)c1	-6	-2%	8.2µM*	15µM*	0%
Cc1cc(C)c(N=Cc2c(O)n(-c3nccs3)c(=O)c3ccccc23)c(C)c1	u	-3%	16µM*	u	4%
O=C(CN1CCN(c2ccc(F)cc2)CC1)Nc1ccccc1C(=O)NCCc1ccccc1	21	-19%	16µM*	u	-1%[9.24 µM]
Cc1ccc(CCNC(=O)CCCn2c(=O)c3cccn3c3ccc(F)cc32)cc1	x	x	16µM*	u	x
CC1(C)C(C=C(Cl)Cl)C1C(=O)Nc1ccc(S(=O)(=O)Nc2ncccn2)cc1 (stereo not given)	41	-19%	3%	3%	-12%
O=C(c1ccco1)N1CCN(C(=O)c2ccc(CS(=O)c3ccc(Cl)cc3)o2)CC1 (stereo not given)	13	12%	23%	4%	24%
COc1cc(OC)c(NC(=S)Nc2cccc(C)c2)cc1Cl	-12	-1%	9.2µM*	-27%	-4%
COc1cccc2sc3cc(NCCCN4CCOCC4)ccc3c(=O)c12	-60*	9%	u	u	3%
O=C(c1cc(C2CCCCN2S(=O)(=O)c2cccs2)on1)N1CCOCC1 (stereo not given)	23	9%	-5%	4%	-3%
Cc1ccc(SCC(=O)OCC(=O)N2CCN(C(=O)c3ccco3)CC2)c(C)c1	0	0%	4%	-6%	0%
CCCN1C(=O)/C(=C/c2c(NCCCOCC)nc3c(C)cccn3c2=O)SC1=S	20	6%	u	u	7%
CN(C)CCCNC(=O)C(=O)Nc1ccc2c(c1)N(S(=O)(=O)c1cccs1)CCC2	-15	0%	u	u	-2%
O=C(c1ccc(Br)o1)N1CCN(c2ccccc2F)CC1	-21	29%	u	7%	9%
CCN(CC(=O)NCc1cccs1)C(=O)c1cccc(S(=O)(=O)NCc2ccccc2)c1	-12	20%	-21%	-13%	1%
COc1ccc2nc(N3C(=O)C(O)=C(C(=O)c4ccco4)C3c3ccccc3OC)sc2c1 (stereo not given)	13	-1%	u	u	4%
CCOc1ccc(CNC(=O)c2ccc3c(c2)sc2nc(-c4ccc(OC)cc4)cn23)cc1	x	x	-18%	-3%	x
O=C(N/N=C/C(Cl)=C\c1ccccc1)c1cccs1	-6	u	9.2µM*	u	5%
COc1cccc(CN(C)C(=O)CSCC(=O)Nc2cccc(C)c2)c1OC	15	-1%	-28%	u	1%
CCCCCC(=O)Nc1cccc(S(=O)(=O)NC2=NCCC2)c1	3	-2%	-1%	1%	3%
COC(=O)c1ccccc1NC(=O)C1CCCN(S(=O)(=O)c2ccc(OC)cc2)C1 (stereo not given)	9	1%	12µM*	18µM*	1%
O=C(Nc1ccc(OC(F)F)cc1)c1ncc(Cl)c(Cl)c1Cl	-158*	14%	0%	18%	-4%
Cc1ccc(C)c(N2N=C(C(=O)Nc3ccccc3N3CCCC3)CCC2=O)c1	i	u	21µM*	u	u
O=Cc1[nH]c2ccccc2c1N(C(=O)CCl)c1ccccc1	x	23µM*	15µM*	10µM*	16µM*
SMILES	IL-1B inflam inh	HT1080 IDH1KD tx	TDP1 cell noCPT	TDP1 cell CPT	HT1080NT lethal
C#CCOCCOCCOCCNc1nc(N2CCN(C(=O)[C@H](C(C)C)n3cc(CCO)nn3)CC2)nc(N2CCN(C(=O)[C@H](C)n3cc(CCCN=C(N)N)nn3)CC2)n1	-1	17%	3%	-4%	13%
O=C1CCC(C(=O)NCc2ccccc2)N1 (stereo not given)	-10	8%	5%	21%	10%
C=CCNC(=O)C(=O)Nc1ccc2c(c1)N(S(=O)(=O)c1cccs1)CCC2	11	u	23µM*	u	-16%
Cc1ccc(NS(=O)(=O)c2cc(C(=O)NCCSC3CCCCC3)ccc2C)cc1	-57*	u	u	u	u
CCOc1ccc2nc(SCC(=O)Nc3ccc4[nH]c(=O)[nH]c4c3)[nH]c2c1	-12	0%	3%	-2%	0%
COc1ccc([C@H]2CC(=O)C=C(c3ccc(SC)cc3)C2)cc1OC	-13	5%	15µM*	9.2µM*	6%
CC(C)OC(=O)c1c(NS(=O)(=O)c2ccccc2)sc2c1CCCC2	0	u	5.2µM*	6.5µM*	-16%
CCn1cc(C(=O)NCCC(C)C)c(=O)c2cc(S(=O)(=O)N(C)C3CCCCC3)ccc21	x	x	u	-21%	x
CC(=O)c1sc2c(c1C)c(=O)n(-c1ccc(Cl)cc1)c(=O)n2Cc1ccc(Cl)cc1	x	x	8.2µM*	8.2µM*	x
COc1cc(CN(C(=O)COc2ccc(C)c(C)c2)c2ccccn2)cc(OC)c1OC	x	x	8.2µM*	7.3µM*	x
N#Cc1nc(COc2ccc(-c3ccccc3)cc2)oc1N1CCC(C(N)=O)CC1	x	x	18µM*	13µM*	x
CSc1ccc(/C=N/NC(=O)c2cccc(O)c2)cc1	-3	u	u	u	u
Cc1cc2nc(N3CCN(C(=O)c4ccco4)CC3)sc2cc1C	-14	-24%	21µM*	u	-27%
COC(=O)c1cc(NC(=O)c2cc(-c3ccc(Cl)cc3)oc2C(F)(F)F)ccc1N1CCOCC1	u	u	18µM*	u	u
